# About 83,000 compounds went through this panel and 20% of them were active in at least one assay; those are over-represented in the sample as a whole.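 Single-concentration screen, 48 h exposure, 96-well plates. Endpoint: percent growth. Below 10 = active.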 A number with no mark means an inactive call. Calls of active or inactive are those of the source.
# Tests used:
# Assay in all cases: NCI-60 one-dose screen, 48 h (100 = growth as untreated, 0 = no growth, -100 = all killed)
# Settings in all cases: 10 µM
# [1] = test system: SK-MEL-2 melanoma
# [2] = test system: EKVX NSCLC
# [3] = test system: SN12C renal
# [4] = test system: UO-31 renal
# [5] = test system: ACHN renal
# [6] = test system: CAKI-1 renal
# [7] = test system: CCRF-CEM leukemia
# [8] = test system: MOLT-4 leukemia
# [9] = test system: SR leukemia
# [10] = test system: RPMI-8226 leukemia
# [11] = test system: OVCAR-8 ovarian
# [12] = test system: OVCAR-5 ovarian
# [13] = test system: OVCAR-4 ovarian
# [14] = test system: SK-OV-3 ovarian
# [15] = test system: IGROV1 ovarian
# [16] = test system: OVCAR-3 ovarian
# [17] = test system: HS 578T breast
# [18] = test system: NCI/ADR-RES ovarian
# [19] = test system: TK-10 renal
# [20] = test system: A498 renal
Compound,growth [1],growth [2],growth [3],growth [4],growth [5],growth [6],growth [7],growth [8],growth [9],growth [10],growth [11],growth [12],growth [13],growth [14],growth [15],growth [16],growth [17],growth [18],growth [19],growth [20]
Cc1noc2c(Cc3ccccc3)nn(CC(=O)N/N=C/c3ccc(Cl)cc3)c(=O)c12,94.3%,72.9%,7.85% (active),-40.5% (active),-16.5% (active),38.5%,97.3%,102%,104%,75.5%,8% (active),66%,-59.5% (active),33.9%,41%,-31.8% (active),4.07% (active),53.2%,,
Cc1cc(=O)oc2cc(OCCCCOc3ccc(/C=C/C(=O)Nc4cccc(Cl)c4)cc3)ccc12,86.9%,71.3%,73.8%,84.9%,81.4%,73.2%,83.4%,80.6%,55.1%,57.8%,49.7%,82.1%,-30.5% (active),119%,103%,27.6%,29.5%,45.7%,,
O=C1Nc2cc(Cl)ccc2/C1=C/c1cccc(OCc2ccccc2)c1,-31.8% (active),11.3%,-26.7% (active),,9.76% (active),9.35% (active),0.155% (active),5.59% (active),,-34.7% (active),-65% (active),11.9%,36.7%,32%,11.1%,-5.96% (active),-2.85% (active),-22.2% (active),33.6%,49.9%
CCOC(=O)C1NN(c2ccc(S(N)(=O)=O)cc2)c2nc3nc(-c4cccs4)cc(-c4cccs4)c3c(=O)n21 (configuration not stated),101%,91.8%,90.2%,82.9%,64.9%,59.1%,,78.7%,,77.9%,86.7%,100%,,93.6%,104%,89.9%,8.11% (active),88.6%,,120%
O=C(CSc1nnc(-c2ccc3nc(-c4ccc(Cl)cc4)[nH]c3c2)o1)Nc1ccc(Br)cc1,-69.6% (active),27.9%,-89.2% (active),21.9%,-62.5% (active),-27.8% (active),6.06% (active),-0.919% (active),3.26% (active),0.539% (active),-43.5% (active),39.5%,16.4%,60.2%,23.2%,-15.9% (active),,10.9%,,66.1%
O=C(Nc1ccc(OCc2ccccc2)cc1)Nc1ccc(Cl)c(C(F)(F)F)c1,-40.2% (active),5.04% (active),2.86% (active),-1.46% (active),0.776% (active),3.68% (active),-23.4% (active),,,-30.4% (active),2.36% (active),18.5%,11.2%,-29.7% (active),19%,7.77% (active),-0.0644% (active),1.39% (active),,-15.1% (active)
C=C[C@H]1[C@H](O[C@@H]2OC(CO)[C@@H](O)[C@H](O)C2OC(=O)c2c(O)cc(O)cc2-c2cccc(O)c2)OC=C2C(=O)OCC[C@H]21 (some centres not stated),106%,93.8%,102%,89.3%,105%,93.9%,106%,,,106%,102%,100%,108%,95.7%,101%,112%,,102%,,106%
CCN1CCN(Cc2ccc(C(=O)Nc3cccc(-c4cn(-c5ccc6oc(=O)ccc6c5)nn4)c3)cc2C(F)(F)F)CC1,66.1%,-100% (active),-100% (active),-100% (active),-100% (active),8.59% (active),-21% (active),-29.8% (active),-51.6% (active),-40.7% (active),-100% (active),-100% (active),,25.4%,-100% (active),-100% (active),-21.6% (active),-100% (active),,-100% (active)
COc1cc2c3c(n(CCCNCCO)c(=O)c2cc1OC)-c1nc2c(cc1C3=O)OCO2,116%,79%,8.45% (active),24.4%,2.56% (active),7.66% (active),8.64% (active),-14.4% (active),1.88% (active),3.98% (active),-69.3% (active),-3.64% (active),26.1%,-14.2% (active),12.4%,-68.5% (active),65.6%,84.1%,,

# — PubChem BioAssay (NCI)
